Among the test systems are CDK6; GARS; GSK3A; GSK3B; MAP2K1; NNT; NQO1; PIK3CA; PIK3CD; PRKCZ; PRKD2; PSMC3; SMC4; CLK1; CLK2; CLK4; GAK; MAPK10; MAPK8; MAPK9; PTK2B; PTK2; TNK1; TTK.
Common to all, as to design: species or system human, MV4-11 + K-562 + COLO205 + SK-N-BE2 + OVCAR-8
Details in all cases: read-out: apparent Kd; compound concentrations:100 nM and 1000 nM (sheet 'Samples'); n = 1

For a further assay, the system named is T1, DJA1.
T1 construct: gene DNAJA1

On to `COc1cccc(C2=C(Nc3cccc(C(=O)O)c3)C(=O)NC2=O)c1` [SB-390770], for which the potency estimated from few doses in the assay with CDK6 is 2180 nM; in the assay on DJA1, 842 nM; in the assay on GARS it was 1360 nM; in the assay with GSK3A, 830 nM; in the assay with GSK3B, 859 nM; in the assay on MAP2K1, 2350 nM. The potency estimated from few doses was 1120 nM with NNT; 2210 nM in the assay on NQO1; 226 nM in the assay on PIK3CA; 130 nM with PIK3CD; 1580 nM in the assay with PRKCZ; 1720 nM in the assay with PRKD2. Further, the results for the potency estimated from few doses in the assay with PSMC3 and with SMC4 were 907 nM and 986 nM, respectively.
Turning to `COc1cc(N2CCN(C(C)C)CC2)ccc1Nc1nc(Nc2ccc(F)cc2C(=O)NC[C@@H](O)CO)c2cc[nH]c2n1` [GSK1392956A], the potency estimated from few doses was 415 nM with CLK1; 811 nM in the assay on CLK2; 684 nM in the assay on CLK4; 50.4 nM in the assay on GAK; 92.1 nM in the assay with MAPK10; 140 nM in the assay with MAPK8. The potency estimated from few doses with MAPK9 is 531 nM; with PTK2B it was 188 nM; in the assay on PTK2, 370 nM; in the assay on TNK1 it was 577 nM; in the assay on TTK, 53 nM.

The values are drawn from publication PMC11062922 (Nature Chemical Biology, 2023).
